# Measurements published in PubChem BioAssay (NCI).
# About 79,000 compounds went through this panel and 15% of them were active in at least one assay; those are over-represented in the sample as a whole. Values without a mark were called inactive. The source made the active and inactive calls. Rule as the data show it: active = growth inhibition above about 70%; inactive = the rest.
# How the values were obtained:
# [1] = NCI Yeast Anticancer Drug Screen. Data for the rad50 strain (AID 155);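 also: 0% = growth of vehicle-only cultures of the same strain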; details: S. cerevisiae rad50 strain growth inhibition; at 50.0 µM; stronger effect = higher value
# Procedure, shortened: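 Relative growth inhibition (compound vs vehicle) was measured in yeast with a defined repair-gene alteration.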
# [2] = NCI Yeast Anticancer Drug Screen. Data for the mec2-1 strain (AID 157); details: S. cerevisiae mec2-1 strain, at 50.0 µM, stronger effect = higher value
# Procedure, shortened: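 Each compound was tested on mec2-1 yeast, a strain altered in DNA damage repair or cell cycle control. Growth inhibition is reported relative to vehicle.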
# [3] = NCI Yeast Anticancer Drug Screen. Data for the sgs1 mgt1 strain (AID 161);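 also: 0% = growth of cultures given vehicle only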; details: S. cerevisiae sgs1 mgt1 strain, at 50.0 µM, stronger effect = higher value
# Procedure, shortened: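 Test agents were incubated with a DNA-repair-mutant yeast strain. Growth was then read and compared against vehicle-treated controls.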
# [4] = NCI Yeast Anticancer Drug Screen. Data for the cln2 rad14 strain (AID 165);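 also: 0% = growth equal to vehicle treated cultures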; details: S. cerevisiae cln2 rad14 strain, at 50.0 µM, stronger effect = higher value
# Procedure, shortened: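 Test compounds were added to cln2 rad14 yeast cultures; inhibition of growth was then determined by comparison with vehicle treatment.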
# [5] = NCI Yeast Anticancer Drug Screen. Data for the bub3 strain (AID 167); details: S. cerevisiae bub3 mutant strain, at 50.0 µM, stronger effect = higher value
# Procedure, shortened: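 Screening used yeast with an engineered genetic alteration affecting cell cycle control. Compound-exposed cultures were compared with vehicle cultures, and reduced growth was taken as inhibition.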
# [6] = NCI Yeast Anticancer Drug Screen. Data for the mlh1 rad18 strain (AID 175); details: S. cerevisiae mlh1 rad18 strain growth inhibition; at 50.0 µM; stronger effect = higher value
# Procedure, shortened: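 Inhibition values reflect reduced growth of mutant yeast versus vehicle-treated controls following compound exposure; the mutations affect DNA damage repair.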
SMILES,growth inhibition [1],growth inhibition [2],growth inhibition [3],growth inhibition [4],growth inhibition [5],growth inhibition [6]
Cc1ccccc1C1OC(=O)c2ccc3ccccc3c21 (configuration not stated),10.6%,1.8%,14.4%,7.95%,1.45%,6.55%
CN=C(c1ccccc1)N(O)c1ccccc1,-16.1%,-1.15%,-8.15%,-10.1%,-1.65%,6.2%
C[N+](C)(C)CC(=O)N/N=C/c1oc(-c2cccc([N+](=O)[O-])c2)c(-c2cccc([N+](=O)[O-])c2)c1[N+](=O)[O-],19.4%,11.7%,11.8%,16.3%,-19%,3.35%
SC(S)(Cc1ccccc1)Cc1ccccc1,-6.4%,2.2%,16.4%,-9.65%,35.1%,1%
CC1(C)OC12C=CC1C2C2CCC1C21OC1(C)C (configuration not stated),8%,8.7%,-2.85%,20.1%,-7.3%,-14.6%
c1ccc(CC(c2cccc3ccccc23)N2CCOCC2)cc1 (configuration not stated),22.2%,23.9%,39.7%,-7.55%,30%,23.2%
O=C(O)C(=O)c1ccc(O)cc1O,-1.6%,2.6%,-8.15%,-35.9%,1.85%,14.9%
O=C1CCC2CCc3cccc1c32 (configuration not stated),0.15%,-7.75%,-12.3%,-19.4%,-18.6%,3.05%
CCCSc1ncnc2c1ncn2COC(=O)NC,15.1%,-11.4%,5.2%,5.15%,11.3%,-2.8%
NC(N)=N/N=C/C(=N\N=C(N)N)C(O)CO (configuration not stated),28.9%,-4.45%,1.85%,2.4%,4.85%,-9.1%
c1ccc([P+](c2ccccc2)(c2ccccc2)C2c3ccccc3CCc3ccccc32)cc1,99.6% (active),99.8% (active),99.5% (active),99.5% (active),99.4% (active),99.6% (active)
Cc1cc(O)c(/C=N/C(=O)NN)c(=O)o1,-40.6%,-11.1%,-20.1%,-22.4%,-22.5%,-42.5%
CS(=O)(=O)OCCCCOS(C)(=O)=O,-9.5%,-23.9%,8.55%,2%,12.1%,0.05%
CC(C)(C)NN=C1C(C)(C)C(=NNC(C)(C)C)C1(C)C,-24%,-30.1%,-13.8%,13.9%,-23.1%,-10.9%
CCCCCCCCCCCCCCCCOC(=O)/C=C/c1ccccc1,-8.35%,-2.35%,-7.45%,-8.55%,-12.3%,9.1%
CCN=NNc1ccc(C#N)cc1,6.4%,2.15%,-0.25%,6.1%,16.9%,0.55%
O=C(Nc1ccccc1)Nc1ccc(-c2ccccc2)cc1,13.7%,14.1%,13.1%,5.7%,37.6%,3.5%
CN(CO)N=Nc1ccc(C(F)(F)F)cc1,-6.05%,-0.65%,-10%,-14.2%,13.2%,19.8%
Cc1ccc(NS(=O)(=O)c2ccc(F)cc2)cc1Cl,99.7% (active),99.3% (active),99.7% (active),99.3% (active),99.6% (active),99.8% (active)
CCOC(=O)c1[nH]n(-c2ccccc2)c(=O)c1/C=N/C(=S)NCCc1ccc(OC)c(OC)c1,2.05%,-0.6%,5.4%,-10.8%,-21%,13.2%
CCCCCCCCCCCCCCCCCCNC(=O)N1CCC(C)CC1,-7.9%,-4.8%,21.2%,-13.7%,4.95%,-24.6%

SMILES,growth inhibition [1],growth inhibition [2],growth inhibition [3],growth inhibition [4],growth inhibition [5],growth inhibition [6]
Cc1ccc(/C(=C/CN2CC3CCC(CC3)C2)c2ccccc2)cc1,-1.15%,-4.5%,11.9%,-14.3%,10.4%,-13.8%
COC1OC(COS(C)(=O)=O)C2OC(C)(C)OC12 (configuration not stated),11.6%,1.85%,3.55%,11.6%,-9.3%,21.9%
O=C(OC1COC(OC(=O)c2ccc([N+](=O)[O-])cc2)C(OC(=O)c2ccc([N+](=O)[O-])cc2)C1OC(=O)c1ccc([N+](=O)[O-])cc1)c1ccc([N+](=O)[O-])cc1 (configuration not stated),-6.15%,1.65%,-9.9%,-16.9%,-1.3%,4.3%
O=[N+]([O-])c1ccc(P(=O)(O)c2ccc([N+](=O)[O-])cc2)cc1,15%,17.6%,23.6%,-25.9%,-11%,34.7%
C(=N/NC(=N/N=C/c1ccccc1)N/N=C/c1ccccc1)/c1ccccc1,28.8%,23.1%,46.6%,28.3%,5.65%,24.1%
C/C=C/C=C/c1nc(C#N)c(N)o1,-7.6%,-2.2%,1.55%,12.7%,15.3%,-3.55%
OC(COc1cccc(C(F)(F)F)c1)CN1CCN(c2ccccc2)CC1 (configuration not stated),83.7% (active),83% (active),93.5% (active),86.7% (active),75.4% (active),87.3% (active)
C=C1CCc2occ(C)c2C2C1C1=C(CC(C)C1=O)C1OC12C (configuration not stated),14.9%,11.1%,-2.75%,-22.8%,12.4%,10.2%
[N-]=[N+]=Nc1ccccc1Oc1ccccc1,9.85%,-18.1%,5.15%,17.7%,-16.6%,10.5%
O=C(O)CCCCCNC(=O)c1ccccc1,18.3%,14.8%,16.2%,6.4%,-8.2%,22.2%
CC(=O)c1ccc(OC(=O)Nc2ccc(Cl)cc2)cc1,4.8%,10.1%,23.9%,-2.3%,29.6%,12.9%
COc1ccc2c3c([nH]c2c1[N+](=O)[O-])C(C)N(C)CC3 (configuration not stated),-0.1%,7.5%,21.1%,25.3%,0.8%,33.2%
CS/C(=N/N=C(\C)c1ccccn1)[Se][Se]/C(=N/N=C(\C)c1ccccn1)SC,15.7%,-1%,15.6%,29.2%,-2.5%,30.9%
NC(=S)N/C=C\c1nc2ccccc2[nH]c1=O,-34.4%,-18.6%,-39.1%,-21.8%,-12.1%,-15.4%
c1cc(-c2nnc(-c3ccncc3)s2)ccn1,6.2%,-1.35%,-9.25%,32.5%,14.5%,-8.15%
COc1ccc(/C=C2/CCOC2=O)cc1,44.1%,18.7%,11.4%,-9.3%,-2.6%,28.8%
CC1(C)C=C(C(Cl)c2ccccc2)C(=O)c2ccccc21 (configuration not stated),-1%,6.6%,0%,-4.6%,-3.7%,-7.15%
CCCC(=O)OCCC(C)C,30.9%,10.3%,13.3%,-29.9%,-13.5%,22.4%
COc1cc(C(=O)O)cc(OC)n1,10.8%,4.15%,-6.6%,-36.4%,-16.9%,8.25%
COc1ccc2c(c1)C=C(C(C)(C)C)NS2(=O)=O,23.6%,-22.6%,2%,-12.7%,59%,63.4%
Fc1ccc(NC(=S)NCCN2CCCC2)cc1,3.9%,34.2%,8.1%,3.75%,12.8%,-4.3%
